Assay results as given in PubChem BioAssay AID504467 (National Center for Advancing Translational Sciences (NCATS), 2011).
In all, about 330,000 compounds went through this assay and about 7,700 (2.3%) were called active. Entries that show only a call come without a potency. Not shown: some 26% with an inconclusive outcome. Calls follow the shape of the dose curve; as a rule, active = well fitted inhibition curve with a large enough effect; inconclusive = small, poorly fitted or top-dose-only effect, or effect the other way; inactive = flat fitted curve, though single readings scatter. Many of the other results were omitted from the sample, so actives are more common in it than they were.

assay: qHTS screen for small molecules that inhibit ELG1-dependent DNA repair in human embryonic kidney (HEK293T) cells expressing luciferase-tagged ELG1; details: HEK293T ELG1-luciferase reporter, luminescence, 16 h, DNA damage induced by 5-fluorouridine; series mostly up to 46.1 µM; also: nearly all actives have a fitted effect of over 55% in size
Procedure, shortened: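 Step one: seed 2,000 cells per well. Step two: pin-transfer compound or DMSO alongside 5-fluorouridine. Step three: incubate 16 hr, 37 °C, 5% CO2. Step four: add ONE-Glo, wait 30 min, read luminescence.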
Potency is read from the fitted curve at half-maximal effect.

SMILES | Potency
CCNC(=S)N1CCN(c2ncccn2)CC1 | inactive
O=C(c1ccc(Cl)c(S(=O)(=O)N2CCCCC2)c1)N1CCCCCC1 | inactive
CCC(CO)Oc1cc(NC(=O)c2ccc(Cl)cc2)c2ncn(C(C)C)c2c1 (stereo not given) | inactive
COc1ccc(OC)c(CNC(=O)C2CCCN(c3nc4ccccc4o3)C2)c1 (stereo not given) | inactive
N#Cc1cc([N+](=O)[O-])ccc1NC(=O)COC(=O)c1cnccn1 | inactive
CC1CCCCN1S(=O)(=O)c1ccc(S(=O)(=O)N(CC(=O)Nc2ccccc2)Cc2cccs2)cc1 (stereo not given) | 18.4 µM (active)
COc1cc(S(=O)(=O)N2CCN=C2c2ccccc2)ccc1Cl | inactive
CCN(CC)CCCNC(=O)c1c(O)c2cc(F)cc3c2n(c1=O)C(C)CC3 (stereo not given) | inactive
C=C(C)COc1ccc(-c2ncncc2-c2ccc(OC)cc2)c(O)c1 | 16.4 µM (active)
CCN(CC)S(=O)(=O)c1ccc2[nH]cc(C(=O)NCCc3ccccc3)c(=O)c2c1 | 5.8 µM (active)
CCOC(=O)C1=C(CCc2ccccc2)NC(=O)NC1c1ccc2ccccc2c1 (stereo not given) | inactive
CCOc1ccc(NC(=O)CSc2nc3ccccc3c(=O)n2Cc2cccs2)cc1 | inactive
CCn1c(SCC(=O)NNC(=O)c2ccc(OC)cc2)nnc1C(C)C | inactive
CC(Oc1ccc(F)cc1)C(=O)N1CCN(c2ncccn2)CC1 (stereo not given) | inactive
O=C(Nc1ccncc1)c1ccc(Cl)c([N+](=O)[O-])c1 | inactive
Cc1ccc(S(=O)(=O)N2CCC(C(=O)NCCC3=CCCCC3)CC2)cc1C | inactive
CC(=O)Nc1cccc(Nc2nc(-c3cccs3)nc3ccccc23)c1 | 16.4 µM (active)
CCC(C)NC(=O)c1ccc(NC(=O)CC2SC(N3CCCCC3)=NC2=O)cc1 (stereo not given) | inactive
Cc1ccccc1Nc1nc(N)nc(COC(=O)CCC(=O)c2ccc(F)cc2)n1 | inactive
O=C(CN1CCCCCC1)N1c2ccccc2Sc2ccc(C(F)(F)F)cc21 | inactive
CC(=O)Nc1ccc(Nc2c3ccccc3nc3ccccc23)cc1 | inactive
COc1ccccc1S(=O)(=O)NCc1ccc(C(=O)N(C)Cc2ccc(F)cc2)cc1 | inactive
Cc1nc(N2CCN(c3ccccn3)CC2)c2c(C)c(C(=O)Nc3ccc(F)c(Cl)c3)sc2n1 | 3.26 µM (active)
Cn1c(=O)c2c(nc(NCc3ccccc3)n2CC(N)=O)n(C)c1=O | inactive

SMILES | Potency
COC(=O)c1c(NC(=O)c2ccccc2F)sc2c1C(C(=O)OC)CC2 (stereo not given) | inactive
CC(=O)NCC(=O)N1CCCC(C(=O)c2ccc3c4c(cccc24)CC3)C1 (stereo not given) | inactive
Cc1noc(COc2ccccc2OCC(O)CNC(C)(C)C)n1 (stereo not given) | inactive
Cc1cc(C(=O)Nc2c(C)nn(Cc3ccccc3)c2C)on1 | inactive
COc1ccc(CCNC(=O)CSc2nnc(-c3cccc(F)c3)o2)cc1OC | inactive
COc1ccccc1C(=O)Nc1ccc(C)c(S(=O)(=O)N2CCCCC2)c1 | 4.11 µM (active)
COc1cc(-c2nc(S(=O)(=O)c3ccc(Cl)cc3)c(N(C)C)o2)cc(OC)c1OC | 8.2 µM (active)
Cn1c(=O)n(C)c2cc(S(=O)(=O)Nc3ccc(F)cc3)ccc21 | inactive
COc1ccc(C(=O)Nc2ccccc2C(=O)N2CCN(c3ccccc3)CC2)cc1 | inactive
COc1ccc(-c2nc(N)ncc2-c2ccc(Cl)cc2)c(O)c1 | inactive
Cc1c2cnn(CC(=O)NCc3ccccn3)c(=O)c2c(C)n1Cc1ccc(Cl)cc1 | inactive
CCN(CC)S(=O)(=O)c1ccc(N2CCOCC2)c(NC(=O)C(C)Oc2ccc(F)cc2)c1 (stereo not given) | 8.2 µM (active)
CC(=O)c1ccc(N2CCN(C(=O)c3ccc(Cl)c(S(=O)(=O)NC4CC4)c3)CC2)c(F)c1 | inactive
COc1ccc(NC(=O)c2cc3nc(-c4ccccc4)cc(C)n3n2)cc1OC | 10.3 µM (active)
CCCCC[C@@H]1C=C(C(=O)O)[C@H](c2ccc(C#N)cc2)N1S(=O)(=O)c1ccc(C)cc1 | inactive
O=C(C1CCN(C2CCN(Cc3cccc4c3OCO4)CC2)CC1)N1CCOCC1 | inactive
CCc1noc(C)c1C(=O)Nc1nc2ccc(OC)cc2s1 | inactive
CCCSc1nc2sc3c(c2c(=O)n1-c1ccc(OC)cc1)CCN(C)C3 | inactive
CC(C)C(NC(=O)c1c(F)cccc1F)C(=O)NNC(=O)c1ccccc1 (stereo not given) | inactive
CCN(C[C@H]1N[C@@](CC)(C(=O)OC)[C@H]2C(=O)N(C)C(=O)[C@@H]12)C(=O)Nc1ccc(F)cc1 | inactive
N#C/C(=C(/O)Cc1cccc2ccccc12)c1nc2ccccc2s1 | 20.6 µM (active)
CCN([C@H](CO)C(C)C)S(=O)(=O)c1ccccc1Br | inactive
Cc1ccc(CN2CC(C(=O)N3CCN(S(=O)(=O)c4ccccc4)CC3)CC2=O)cc1 (stereo not given) | inactive
Cc1ccc2nc(SCC(=O)Nc3cccc4ccccc34)nc(=O)n2c1 | inactive

SMILES | Potency
COC(=O)CSc1nc2ccccc2c(=O)n1Cc1ccccc1 | inactive
Cc1nn(CC(=O)N2CCCCC2)c(=O)c2nn(-c3ccccc3)c(C)c12 | inactive
COc1ccc(N(Cc2cc3ccc(C)cc3[nH]c2=O)S(=O)(=O)c2ccccc2)cc1 | inactive
COc1ccccc1/C=N\Nc1cc(C)nc(-n2nc(C)cc2C)n1 | 23.1 µM (active)
CCOc1ccccc1NC(=O)C1CCC(CNc2c(N3CCOCC3)c(=O)c2=O)CC1 (stereo not given) | inactive
Cc1ccc(Nc2nc(N3CCOCC3)nc(N3CCOCC3)n2)cc1Cl | 0.651 µM (active)
COc1ccc(C(=O)NCc2ccc(Cl)cc2)cc1S(=O)(=O)N1CCCC1 | inactive
CCN(CC)c1ccc(/C=N/NC(=O)c2cnccn2)c(O)c1 | 1.46 µM (active)
Cc1cccc(NC(=O)c2sc3nc4c(c(-c5ccco5)c3c2N)CCC4)c1 | inactive
COc1ccc2[nH]c(=O)c(CN(Cc3nnnn3CCc3ccccc3)CC3CCCO3)cc2c1 (stereo not given) | inactive
CCOC(=O)N1CCN(C(=O)c2ccc3c(=O)n(CCc4ccc(OC)c(OC)c4)c(=O)[nH]c3c2)CC1 | inactive
CC(C(=O)N1CCc2ccccc21)N(C)CC(=O)Nc1ccc(F)cc1 (stereo not given) | inactive
CN(CC(=O)Nc1cccc(F)c1)C(=O)C1=COCCO1 | inactive
COc1ccc(OC)c(Nc2nc3ccccc3n3cnnc23)c1 | 14.6 µM (active)
COc1ccc(NC(=O)COC(=O)c2n[nH]c3ccccc23)c(OC)c1 | inactive
O=C(c1ccccc1)N1N=C(c2ccccc2O)CC1c1ccc(Br)cc1 (stereo not given) | inactive
CN(CC(=O)Nc1ccc(F)cc1)C(=O)c1ccc(-c2ccc(Cl)cc2)o1 | inactive
O=C(c1ccc(S(=O)(=O)N2CCCC2)cc1)N1CCN(c2ccccc2F)CC1 | inactive
O=[N+]([O-])c1cc(Cl)cc(/C=N/NC(=S)Nc2cc(S(=O)(=O)N3CCOCC3)ccc2Cl)c1O | 20.6 µM (active)
Cc1cccc(NC(=O)c2ccc(S(=O)(=O)N(C)c3ccccc3)cc2)n1 | 23.1 µM (active)
C=CCC[C@@H](Cc1ccc(F)cc1)C(=O)O[C@H](CNC(=O)[C@H](CC=C)CC(=O)N(CCO)Cc1ccccc1)c1ccccc1 | 20.6 µM (active)
O=C(Nc1ccccc1N1CCOCC1)c1ccc(OCc2cscn2)cc1 | inactive
CCOc1ccc(NC(=O)c2cccc3c2C(=O)N(CC2CCCO2)C3)cc1 (stereo not given) | inactive
COc1ccc(CCNC(=O)C2CCCN(Cc3nc(-c4cccc(Cl)c4)oc3C)C2)cc1OC (stereo not given) | 10 µM (active)

SMILES | Potency
O=C(c1cccs1)n1nc(NCc2ccccc2)nc1NCc1ccccc1 | 25.9 µM (active)
O=C(NCCCN1CCOCC1)c1cn(-c2ccccc2)nc1-c1ccc(F)cc1 | inactive
Cc1ccc(S(=O)(=O)N2[C@@H](c3cccc(Cl)c3)C(C(=O)O)=CC[C@H]2c2ccc(Cl)c(Cl)c2)cc1 | inactive
COc1cccc(-n2c(SCC(=O)NC3CCS(=O)(=O)C3)nc3ccccc3c2=O)c1 (stereo not given) | inactive
O=C(NCCc1ccccn1)c1cccnc1Oc1ccc(Cl)cc1 | inactive
O=C(Cc1ccccc1)Nc1ccc(NC(=O)c2cccnc2)cc1 | inactive
Cc1ccc(NC(=O)c2ccc(Cl)nc2)cc1S(=O)(=O)N1CCOCC1 | 23.1 µM (active)
COc1ccc(C)cc1S(=O)(=O)N1CCN(S(=O)(=O)c2cc(C(=O)O)ccc2C)CC1 | inactive
Cc1c(O)c(C)c2c(c1O)C(=O)C[C@@H](c1ccccc1)O2 | inactive
O=C(Nc1ccccc1Cl)Nn1cnnc1 | inactive
COc1ccccc1-c1nnc2n1N=C(c1ccc(OC(F)F)c(OCC3CC3)c1)CS2 | inactive
CC(Oc1ccc(F)cc1)C(=O)Nc1cc(S(=O)(=O)N2CCOCC2)ccc1N1CCN(C)CC1 (stereo not given) | inactive
C=CC(COCc1ccccc1)N(CC(=O)OC)S(=O)(=O)c1cc(Br)ccc1OC (stereo not given) | inactive
COc1ccc(S(=O)(=O)N2CCCCC2)cc1NC(=O)c1cc([N+](=O)[O-])ccc1N1CCOCC1 | inactive
CC1CCCCC1NCC(=O)Nc1ccccc1C(=O)Nc1ccccc1 (stereo not given) | inactive
Cc1nc2cc(C(F)(F)F)ccc2n1CCNc1nc(-c2cc(Cl)c(N)c(Cl)c2)cs1 | inactive
CCOC(=O)CSc1nc2ccc(C)cc2n2cnnc12 | inactive
O=C(NCC1CCCO1)c1cc(-c2ccccc2)nc2ccccc12 (stereo not given) | inactive
COc1ccc(OC)c(NC(=O)COC(=O)Cc2ccsc2)c1 | inactive
CCN(C(=O)COC(=O)CCOc1cccc(C)c1)c1c(N)n(Cc2ccccc2)c(=O)[nH]c1=O | inactive
Cc1ccc(Nc2nc(-c3sc(NC(=O)c4ccccc4)nc3C)cs2)cc1 | inactive
COc1ccc(-c2cc(C(=O)N(C)Cc3ccccc3)c3ccccc3n2)cc1 | 23.1 µM (active)
COc1ccc(OC)c(S(=O)(=O)Nc2c(C)nn(C)c2C)c1 | inactive
